In PubChem BioAssay (NCATS):
Inconclusive results are not listed. The source made the active and inactive calls. Calls come from the whole dose curve; as a rule, active = well fitted curve in the direction sought with a large enough effect; inconclusive = small, poorly fitted or top-dose-only effect, or another doubt; inactive = no such curve, though single readings can be large; an effect the other way counts as inactive or inconclusive. Peptide text beside a SMILES is read from it.
% is set by controls: 0 for no effect and ±100 for the full control effect.

Target: Calcium and integrin-binding protein 1 (Homo sapiens) (UniProt Q99828)
Sequence (Q99828 whole entry, looked up): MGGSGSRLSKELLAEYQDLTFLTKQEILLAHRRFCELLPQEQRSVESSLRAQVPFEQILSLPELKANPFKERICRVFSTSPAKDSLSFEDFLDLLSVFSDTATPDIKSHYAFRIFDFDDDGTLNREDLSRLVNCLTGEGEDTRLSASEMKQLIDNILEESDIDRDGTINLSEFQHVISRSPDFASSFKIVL
Experiment: Primary qHTS for Identification of Calcium Integrin Binding Protein 1 (CIB1) Competitor (AID 1508620);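 note: GST tagged CIB1 binding a fluorescein labelled alphaIIb integrin peptide tracer; top concentration of the series differs between compounds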
Settings: CIB1-GST / FITC-alphaIIb peptide fluorescence polarization; series mostly up to 57.7 µM; activity change, negative = inhibition: at the top concentration
In short: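 Fluorescence polarization competition: GST-tagged CIB1 (1 uM final) preincubated with compound 15 min at room temperature, then FITC-labelled alphaIIb peptide (100 nM final) added. After 15 min at room temperature, polarization read at Ex 480/Em 540.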
With Cc1ccc(C(=O)Nc2ccc(Oc3cc4cnn(C)c4cc3-c3cn[nH]c3)c(F)c2)c(=O)n1-c1ccc(F)cc1 the Potency was “inactive”. For C[C@]12C=CC(=O)C=C1CC[C@@H]1[C@@H]2[C@@H](O)C[C@@]2(C)[C@H]1CC[C@]2(O)C(=O)COC(=O)CCC(=O)O, the “activity change, negative = inhibition” value was 3.64% [at 114 µM] (inactive). For O=C(c1ccccn1)c1cnn2c(-c3ccncc3)ccnc12, the “activity change, negative = inhibition” value was -3.4% [at 114 µM] (inactive). With C[C@@H](Nc1cc(NS(=O)(=O)N2CCC2)nc(SCc2cccc(F)c2F)n1)[C@@H](O)CO the “activity change, negative = inhibition” value was -2.2% [at 114 µM] (inactive). With COc1cccc(-c2ccc([C@@H](Oc3cc(-c4ccc(C[C@H](N)C(=O)O)cc4)nc(N)n3)C(F)(F)F)cc2)c1 the “activity change, negative = inhibition” value was 4.53% [at 114 µM] (inactive). For O=C(COc1ccc(Cl)cc1)NC1CCC(NC(=O)COc2ccc(Cl)cc2)CC1 (stereo not drawn), the “activity change, negative = inhibition” value was -2.61% [at 114 µM] (inactive). In the case of CCc1cc2c(=O)c(-c3nc4ccccc4s3)coc2c(CN2CCCCC2)c1O, the “activity change, negative = inhibition” value is reported as 0.939% (inactive). With CC1(C)CC(=O)N(CCCCN2CCN(c3ncccn3)CC2)C(=O)C1 the “activity change, negative = inhibition” value was 2.62% [at 114 µM] (inactive). In the case of C=Cc1cc(O)cc2nc(-c3ccc(O)c(F)c3)oc12, the “activity change, negative = inhibition” value is reported as -4.82% [at 114 µM] (inactive). With CNC(=O)Nc1ccc(OC)c(NC(=O)NC(=O)c2cc(F)c(F)cc2Cl)c1 the “activity change, negative = inhibition” value was 2.1% [at 114 µM] (inactive). For Cc1cn2c(N)c(Cl)cc(C(=O)NCC3CCN(CC(C)C)CC3)c2n1, the “activity change, negative = inhibition” value was -1.12% [at 114 µM] (inactive). For O=c1c2cccnc2n(-c2cccc([N+](=O)[O-])c2)c(=O)n1Cc1ccncc1, the “activity change, negative = inhibition” value was 3.01% [at 114 µM] (inactive). With c1nc(NC2CCCCCC2)c2cc(CNC[C@H]3CCCO3)sc2n1 the “activity change, negative = inhibition” value was 0.108% [at 114 µM] (inactive). With CNC(=O)O[C@H]1COc2ccc(N3CCN(C4COC4)CC3)cc2[C@@H]1NC(=O)c1ccc(F)cc1 the “activity change, negative = inhibition” value was 7.11% [at 114 µM] (inactive). In the case of CC(=O)N1CCN(NC(=O)c2ccc(F)cc2)CC1, the “activity change, negative = inhibition” value is reported as -0.686% [at 114 µM] (inactive). In the case of NS(=O)(=O)OC[C@@H]1C[C@@H](n2ccc3c(N[C@H]4CCc5ccccc54)ncnc32)C[C@@H]1O, the Potency is reported as “inactive”.

System: not listed separately
Experiment: Primary qHTS for small molecule stabilizers of the endoplasmic reticulum resident proteome: Secreted ER Calcium Modulated Protein (SERCaMP) assay (AID 1508630)
Settings: SH-SY5Y GLuc-SERCaMP (Gaussia luciferase released on ER calcium loss) secretion, thapsigargin, luminescence; series mostly up to 38.4 µM; activity change, negative = inhibition: at the top concentration
In short: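 The SH-SY5Y reporter protocol was run at 3 concentrations up to 38.3 uM (primary) or 11 concentrations (follow-up): 16 h compound, 100 nM thapsigargin for 4 h, then extracellular luciferase luminescence.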
In the case of O=C(O)CC/C=C\CC[C@H]1[C@@H](N2CCCCC2)[C@@H](O)C[C@@H]1OCc1ccc(-c2ccccc2)cc1, the “activity change, negative = inhibition” value is reported as -1.92% (inactive). For Cc1cc(/C=C/c2ccc3cc(N(C)C)ccc3[n+]2C)c(C)n1-c1ccccc1, the “activity change, negative = inhibition” value was 83.6% (inactive). In the case of CC1=C(/C=C/C(C)=C/C=C/C(C)=C/CO)C(C)(C)CCC1, the “activity change, negative = inhibition” value is reported as -2.28% (inactive). In the case of CCCCC/C=C\C/C=C\CCCCCCCC(=O)O, the activity change, negative = inhibition is reported as -23.8% [at 3.88 µM] (inactive). For CC(=O)N[C@@H](CC(=O)O)C(=O)N[C@@H](CCC(=O)O)C(=O)O (Ac-Asp-Glu-OH), the “activity change, negative = inhibition” value was -11.1% (inactive). For CC(C)N=c1cc2n(-c3ccc(Cl)cc3)c3ccccc3nc-2cc1Nc1ccc(Cl)cc1, the “activity change, negative = inhibition” value was -14.6% (inactive). For CCOC(=O)C1=CC2(CC)CCCN3CCc4c(n1c1ccccc41)C32 (stereo not drawn), the “activity change, negative = inhibition” value was -7.51% (inactive).
